These are literature values, as cited in PubChem BioAssay AID977608.

Hit rate of the full screen: of about 4,300 compounds, about 4,300 (100%) were called active. Cut-off not given; nearly all actives show IC50 up to about 1400 µM. The set was probably picked from earlier hits. Some of the results follow. Starred links: 1 amine or outer side, 2 acyl side, 3 side chain; linkers in the order of their positions; H or OH if unused. Positions of bridges follow the written chain, without caps; N, C: chain ends. Non-standard residues stand in square brackets, D forms with d. Residues, ends and D or L forms follow the SMILES beside them. X1 = O=C([C@H](Cc1ccc(C(F)(F)[P+](O)(O)O)cc1)N[*:1])[*:2]; Nle(6-ylidene) = O=C([C@H](CCCC=[*:3])N[*:1])[*:2]; Abu = CC[C@H](N)C(=O)O

The nature of the data set: protein-ligand inhibition affinities from structures – PDB-derived complexes (AID 977608).

As a reminder, the IC50 is the concentration that gives 50% inhibition. In the case of `C[C@@H]1NC(=O)[C@@H]2CSSC[C@H](NC(=O)CN)C(=O)N[C@@H](CSSC[C@@H](C(N)=O)NC(=O)[C@H](CCCNC(N)N)NC(=O)[C@H](Cc3c[nH]c4ccccc34)NC1=O)C(=O)N[C@@H](CO)C(=O)N[C@@H](CC(=O)O)C(=O)N1CCC[C@H]1C(=O)N[C@@H](CCCNC(N)N)C(=O)N2`, the half-inhibitory concentration (IC50) (literature IC50, protein: nicotinic acetylcholine receptor homolog AChBP, PDB entry 2c9t) is 0.033 µM (active).
With `CC(C)C[C@H]1NC(=O)[C@@H](Cc2c[nH]c3ccccc23)NC(=O)[C@@H](CCC(N)=O)NC(=O)[C@@H](Cc2c[nH]c3ccccc23)NC(=O)[C@@H](CCC(=O)O)NC(=O)[C@H]2CCCN2C(=O)[C@@H](CO)NC(=O)[C@@H](CCC(=O)O)NC(=O)[C@H](NC(=O)[C@@H](C)NC(=O)CNC(=O)[C@H](N)CCCCN)CSSC[C@H](C(=O)N[C@H](C)C(=O)N[C@H](C)C(=O)O)NC1=O`, for the setting “literature IC50, protein: gp41 N-peptide, PDB entry 2r3c”, the IC50 is 2.2 µM (active).
As for `CC(=O)NCC(=O)N[C@H](C)C(=O)N[C@@H]1CSSC[C@H](C(=O)N[C@H](C)C(=O)N[C@H](C)C(=O)O)NC(=O)[C@@H](CC(C)C)NC(=O)[C@@H](Cc2c[nH]c3ccccc23)NC(=O)[C@@H](C)NC(=O)[C@@H](Cc2c[nH]c3ccccc23)NC(=O)[C@@H](CCC(=O)O)NC(=O)[C@@H](CCCNC(N)N)NC(=O)[C@@H](Cc2cnc[nH]2)NC(=O)[C@@H](CCCNC(N)N)NC(=O)[C@@H](C)NC(=O)[C@@H](CCC(=O)O)NC1=O`, the IC50 (literature IC50, protein: IQN17, PDB entry 1czq) was 29 µM (active).
For the compound `Cc1c(C(=O)O)cccc1-c1nc2nc(N)nc(OCC3CCCCC3)c2[nH]1`, where the note is “literature IC50, protein: CYCLIN-DEPENDENT KINASE 2, CDK2, PDB entry 4cfu”, the IC50 is 100 µM (active).
`CNC(=O)NC(N)NCCC[C@H](NC(=O)Cn1nncc1CO/N=C/c1ccnc2ccccc12)C(=O)N(Cc1ccccc1)Cc1ccccc1` (stereo not given in full): the IC50 (literature IC50, protein: Chitinase B, PDB entry 3wd1) was 0.022 µM (active).
For `CNC(=O)NC(N)NCCC[C@H](NC(=O)CN=[N+]=[N-])C(=O)N(Cc1ccccc1)Cc1ccccc1` (stereo not given in full), the half-maximal inhibitory concentration (IC50) (literature IC50, protein: Chitinase B, PDB entry 3wd2) is 0.58 µM (active).
`CC(C)C[C@H](NC(=O)[C@H](CCCCN)NC(=O)[C@H](CCC(=O)O)NC(=O)[C@H](Cc1ccc(O)cc1)NC(=O)[C@H](C)NC(=O)[C@@H]1CCCN1C(=O)[C@@H]1CCCN1C(=O)[C@H](C)N)C(=O)N[C@@H](CO[P+](O)(O)O)C(=O)N[C@@H](C)C(=O)N[C@@H](CCC(=O)O)C(=O)N[C@@H](CCC(N)=O)C(=O)N[C@@H](CO)C(=O)N1CCC[C@H]1C(=O)N1CCC[C@H]1C(=O)O`: for the setting “literature IC50, protein: MHC class II molecule HLA-DR1, PDB entry 3l6f”, the half-inhibitory concentration (IC50) was 0.102 µM (active).
Regarding H-DVFYPYPYASGS-OH, the IC50 (literature IC50, protein: concanavalin A(ConA), PDB entry 1jyi) is 100 µM (active).
For `C[C@H](NC(=O)[C@@H](N)CCC(=O)O)C(=O)N[C@@H](CCC(N)=O)C(=O)N[C@@H](Cc1ccc(C(F)(F)[P+](O)(O)O)cc1)C(=O)N[C@@H](CCC(N)=O)C(=O)N1CCC[C@H]1C(=O)O` (H-EAQ[X1]QP-OH), for the setting “literature IC50, protein: TYROSINE-PROTEIN PHOSPHATASE NON-RECEPTOR TYPE 1, PTP1B, PDB entry 3zmq”, the 50% inhibitory concentration (IC50) was 0.36 µM (active).
For H-SIGKAFKILGYPD-OH, the IC50 (literature IC50, protein: G Protein Beta:Gamma Heterodimer, PDB entry 1xhm) is 0.47 µM (active).
In the case of `C[C@H](N)C(=O)N[C@@H](Cc1ccc(C(F)(F)[P+](O)(O)O)cc1)C(=O)N[C@@H](C)C(=O)O`, the IC50 (literature IC50, protein: TYROSINE-PROTEIN PHOSPHATASE NON-RECEPTOR TYPE 1, PTP1B, PDB entry 3zmp) was 2.13 µM (active).
As to `CC(C)C[C@H](NC(=O)CNC(=O)[C@@H](NC(=O)[C@@H](NC(=O)[C@H](C)NC(=O)[C@@H]1CCCN1C(=O)[C@@H](N)CC(C)C)C(C)C)C(C)C)C(=O)N[C@@H](CO)C(=O)N1CCC[C@H]1C(=O)NCC(=O)N[C@@H](CCC(=O)O)C(=O)N[C@@H](CCC(N)=O)C(=O)N[C@@H](CCC(=O)O)C(=O)N[C@@H](Cc1ccc(O)cc1)C(=O)O`, under “literature IC50, protein: HLA-B*3501, PDB entry 1xh3”, the IC50 was 3.1 µM (active).
Take `CC[C@H](NC(=O)[C@H](CCCCN)NC(=O)[C@H](CCCN=C(N)N)NC(=O)[C@@H]1CCC/C=C\CCC[C@H](NC(=O)[C@H](CCCN=C(N)N)NC(=O)[C@H](CC(C)C)NC(=O)[C@H](CC(C)C)NC(=O)[C@H](CO)NC(=O)[C@@H]2CCCN2C(=O)[C@@H](NC(=O)[C@H](CC(N)=O)NC(=O)[C@H](CCCCN)NC(C)=O)[C@@H](C)CC)C(=O)N[C@@H](CCC(N)=O)C(=O)N[C@@H](C)C(=O)N[C@@H](Cc2c[nH]cn2)C(=O)N1)C(=O)N[C@@H](CCSC)C(=O)N[C@H](C(=O)O)C(C)C` (Ac-KNIPSLLR[Nle(6-ylidene)]QAH[Nle(6-ylidene)]RK[Abu]MV-OH; staple (Z) 9-13): for the setting “literature IC50, protein: Myosin A tail domain interacting protein, MTIP from Plasmodium falciparum, PDB entry 4mzk”, the IC50 is 4.9 µM (active).
`CC[C@H](C)[C@H](NC(=O)[C@H](Cc1c[nH]cn1)NC(=O)[C@H](C)NC(=O)[C@H](CCC(N)=O)NC(=O)[C@@H](NC(=O)[C@H](CCCN=C(N)N)NC(=O)[C@@H]1CCC/C=C\CCC[C@H](NC(=O)[C@H](CC(N)=O)NC(=O)[C@H](CCCCN)NC(C)=O)C(=O)N2CCC[C@H]2C(=O)N[C@@H](CO)C(=O)N[C@@H](CC(C)C)C(=O)N1)C(C)C)C(=O)N[C@@H](CCCN=C(N)N)C(=O)N[C@@H](CCCCN)C(=O)N[C@@H](CCCCN)C(=O)N[C@@H](CCSC)C(=O)N[C@H](C(=O)O)C(C)C` (Ac-KN[Nle(6-ylidene)]PSL[Nle(6-ylidene)]RVQAHIRKKMV-OH; staple (Z) 3-7): the IC50 (literature IC50, protein: Myosin A tail domain interacting protein, MTIP from Plasmodium falciparum, PDB entry 4mzj) was 1.6 µM (active).
On to `Cc1ccc(-c2cnc(Nc3ccc(OCCCN4CCN(C)CC4)cc3)c(C(N)=O)n2)cc1C`, for which, where the note is “literature IC50, protein: DNA GYRASE SUBUNIT B, PDB entry 4b6c”, the IC50 is 0.69 µM (active).
As for `Nc1ncnc2c1ncn2[C@@H]1O[C@H](CO[P+](O)(O)O)[C@@H](O)[C@H]1O`, the IC50 reads like this: (literature IC50, protein: Bis(5'-adenosyl)-triphosphatase ENPP4, PDB entry 4lqy) 129 µM (active); (literature IC50, protein: Sus scrofa FRUCTOSE-1,6-BISPHOSPHATASE, PDB entry 1fpi) 1.3 µM (active); (literature IC50, protein: human liver fructose-1,6-bisphosphatase (FBPase), PDB entry 1fta) 0.44 µM (active).
`Nc1ncnc2c1ncn2[C@@H]1O[C@H](CO[P+](O)(O)O[P+](O)(O)N[P+](O)(O)O)[C@@H](O)[C@H]1O`: the IC50 (literature IC50, protein: Microcin-J25 export ATP-binding/permease protein McjD, PDB entry 4pl0) is 39.5 µM (active).
As for `Nc1ncnc2c1ncn2[C@@H]1O[C@H](CSCC[C@H](N)C(=O)O)[C@@H](O)[C@H]1O`, the IC50 is, setting by setting: (literature IC50, protein: Catechol O-methyltransferase COMT, PDB entry 4pyn) 30 µM (active); (literature IC50, protein: Catechol O-methyltransferase COMT, PDB entry 4pyo) 30 µM (active).
`Nc1ncnc2c1ncn2[C@@H]1O[C@H](CO[P+](O)(O)O[P+](O)(O)OC[C@H]2NC[C@H](O)[C@@H]2O)[C@@H](O)[C@H]1O`: for the setting “literature IC50, protein: mouse poly(ADP-ribose) glycohydrolase (PARG) catalytic domain, PDB entry 4na4”, the IC50 is 0.12 µM (active).
`CC#C[C@H]1CN(S(=O)(=O)c2ccc(N)nc2)CCN1c1ccc([C@](O)(CCCC)C(F)(F)F)cc1`: for the setting “literature IC50, protein: Glucokinase regulatory protein hGKRP, PDB entry 4ohk”, the IC50 is 0.005 µM (active).
On to `Nc1nc(Nc2ccccc2)sc1C(O)c1cccnc1` (stereo not given), for which the half-inhibitory concentration (IC50) (literature IC50, protein: Cyclin-dependent kinase 2, PDB entry 3qtw) was 0.65 µM (active).
As to `NC(=O)c1ccc(Nc2nc(N)c(C(O)c3cccnc3)s2)cc1` (stereo not given), the IC50 (literature IC50, protein: Cyclin-dependent kinase 2, PDB entry 3rk7) is 0.2 µM (active).
Consider `Nc1nc(Nc2ccccc2)sc1C(O)c1ccccc1` (stereo not given), for which, under “literature IC50, protein: Cyclin-dependent kinase 2, PDB entry 3qtr”, the IC50 is 0.93 µM (active).
Consider `Nc1nc(Nc2ccc(C(=O)O)cc2)sc1C(O)c1cccnc1` (stereo not given), for which the IC50 (literature IC50, protein: Cyclin-dependent kinase 2, PDB entry 3rk5) is 4 µM (active).
As to `Nc1nc(Nc2ccccc2)sc1C(O)c1cccc(C(F)(F)F)c1` (stereo not given), for the setting “literature IC50, protein: Cyclin-dependent kinase 2, PDB entry 3rpr”, the IC50 was 100 µM (active).
As for `Cc1cc2c(C3=CCC=NC3=O)c(C(=O)O)n(Cc3cnc4ccccc4c3)c2cc1F`, under “literature IC50, protein: RNA-directed RNA polymerase, PDB entry 4mz4”, the IC50 is 0.013 µM (active).
Turning to `Cc1cccnc1-n1nc(-c2ccccc2)nc1C1C=NC(=O)C(Cl)=C1` (stereo not given), for the setting “literature IC50, protein: Bromodomain-containing protein 4, PDB entry 4mep”, the IC50 was 4.7 µM (active).
